Assay outcomes as filed in PubChem BioAssay.
Insulin prom up – MIN6 insulin promoter up-regulation. actives 0.3% (n = 190,000). AID 1625. z-score at 5 µM. MIN6 insulin promoter-GFP reporter, high-content imaging; stronger effect = higher value;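 active = z-score above 3 at 5 µM with at least 500 cells counted in the well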
S1P4 antagonist – human S1P4 receptor antagonism | O95977 | S1P4-expressing cells, antagonist mode, reporter read-out | inhibition, % at 4.98 µM | actives 0.26% (n = 220,000); in the data active = inhibition above about 29%;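 also: 0% = wells stimulated with agonist and 100% = vehicle wells without agonist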
Target sequence (O95977 whole entry, looked up): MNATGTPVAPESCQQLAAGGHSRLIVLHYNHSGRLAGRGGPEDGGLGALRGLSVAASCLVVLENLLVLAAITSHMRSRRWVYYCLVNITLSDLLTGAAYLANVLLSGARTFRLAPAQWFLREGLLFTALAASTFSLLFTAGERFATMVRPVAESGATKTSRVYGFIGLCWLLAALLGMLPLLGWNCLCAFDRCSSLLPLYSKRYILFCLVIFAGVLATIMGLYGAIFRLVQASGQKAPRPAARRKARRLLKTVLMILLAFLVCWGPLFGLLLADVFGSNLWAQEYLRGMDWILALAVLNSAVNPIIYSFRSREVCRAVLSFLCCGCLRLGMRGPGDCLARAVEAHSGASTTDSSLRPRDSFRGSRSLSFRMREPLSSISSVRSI
S1P4 agonist – human S1P4 receptor agonism. S1P4-expressing cell line, agonist reporter assay. actives 0.35% (n = 220,000). activation, % at 4.98 µM; in the data active = activation above about 11%;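 also: 0% = DMSO vehicle and 100% = reference agonist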
Hsp70 activator – transcriptional activators of Hsp70. HeLa Hsp70 promoter luciferase reporter, luminescence; scaled: vehicle 0, proteasome-inhibitor control 100%. activation, % at 10 µM. actives 0.04% (n = 200,000);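 active = activation above the mean across all tested compounds plus 3 SD, cutoff set per campaign, cut at about 5.5% in these data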;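 also: 100% = MG132 at 30 µM as the positive control and 0% = DMSO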
INS promoter inh – TRM-6 insulin promoter activity inhibition. actives 0.9% (n = 130,000). inhibition, % at 2 µM. TRM-6 cells (human fetal islet line), insulin promoter-eGFP reporter, imaging; reporter expression induced with tamoxifen;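 active = inhibition above the mean plus 3 SD, with well images judged a real hit on visual review, cut at about 60% in these data, passing the limit was not always enough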
S1P3 antag – S1P3 (human) receptor antagonism. Q99500. CHO S1P3 NFAT-BLA reporter, FRET fluorescence, antagonist mode. inhibition, % at 4.98 µM. actives 0.27% (n = 170,000). AID 485;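 active = inhibition above the plate cutoff, the mean inhibition of test wells on that plate plus 3 SD, cut at about 28% in these data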;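 also: cells challenged with S1P at its EC80 of 0.8 µM; blue over green emission ratio from cleaved BLA substrate after 4 h stimulation; 0% = S1P-stimulated wells and 100% = unstimulated DMSO-only wells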
S1P4 agonist cf – confirmation of human S1P4 receptor agonists; AID 1523; actives 7% (n = 740); shares compounds with S1P4 agonist; activation, % at 4.98 µM; S1P4 agonist cell-based reporter assay; in the data active = activation above about 12%;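 also: 0% = vehicle and 100% = full reference agonist response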
S1P1 ag – activates human S1P1, counter-screen for S1P4 agonists; shares compounds with S1P4 agonist; S1P1 agonist cell-based assay, activation; activation, % at 4.98 µM; actives 4% (n = 740); in the data active = activation above about 21%;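 also: 0% = vehicle wells and 100% = reference agonist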
Active calls of the source: *; · = not tested or not shown. Sampled rows, rich in hits. Any-hit rate of the full collection: about 1.5%.

SMILES	Insulin prom up	S1P4 antagonist	S1P4 agonist	Hsp70 activator	INS promoter inh	S1P3 antag	S1P4 agonist cf	S1P1 ag
S=C(c1cn(CCOc2cccc3ccccc23)c2ccccc12)N1CCCC1	-2.1	-6	29*	0	-17	4	-2	-1
O=[N+]([O-])c1ccc(-c2nnc(CNC3CCCC3)o2)cc1	0.21	1	1	0	18	5	·	·
CCCN(CCC)c1ccc(/C=C/c2ccc3cc(OCC)ccc3n2)cc1	·	-10	17*	·	·	2	30*	47*
Clc1ccc(N2CCN(c3ncnc4c3oc3ccccc34)CC2)cc1	0.24	·	·	·	·	14	·	·
COc1ccc(CC(=O)NC(=S)NNC(=O)COc2c(C)cccc2C)cc1	-0.16	-1	1	0	31	-20	·	·
COc1cccc(OCC(=O)Nc2c(C(=O)Nc3ccc(OC)cc3OC)oc3ccccc23)c1	·	·	·	·	·	-25	·	·
CCN(CC)CC(=O)c1c(N)n(Cc2ccccc2)c(=O)n(C)c1=O	0.54	-20	2	0	-9	-6	·	·
O=C(CSc1n[nH]c(-c2ccncc2)n1)c1cccc([N+](=O)[O-])c1	0.18	-19	2	0	·	-20	·	·
COC(=O)[C@@H]1[C@@H](C#N)C2(c3ccccc3-c3ccccc32)N(c2ccc(Cl)cc2)N1C#N	·	-5	-1	0	-44	·	·	·
Cc1ccccc1-c1nnc(-c2ccccc2)o1	1.6	-16	0	0	28	36	·	·
Cc1cc(C)nc(N2CCC(C(=O)NCCc3ccc(F)cc3)CC2)n1	0.04	-5	1	0	25	-20	·	·
COc1ccc(CC(=O)N2CCN=C2SC)cc1	-0.78	-19	1	0	·	4	·	·
COc1ccc(OC)c(NC(=O)CSc2nnc(C3CCCCC3)o2)c1	0.43	-12	1	0	·	2	·	·
COc1ccc(SCC(=O)Nc2ccccc2Cl)cc1	·	-4	114*	0	-38	-8	-1	-5
CCCn1c(Sc2nc3c(c(=O)[nH]c(=O)n3C)n2CCC)nc2c1c(=O)[nH]c(=O)n2C	0.72	14	-3	0	-30	·	·	·
Cc1cc(NC(=O)CSc2nnc(N)s2)c([N+](=O)[O-])cc1C	-1.4	3	2	0	27	-9	·	·
CCCc1c(C)c2ccccc2[nH]c1=O	1.2	-9	3	0	-10	-48	·	·
O=C(CSc1nc2ncc(Br)cc2[nH]1)Nc1ccc2c(c1)OCO2	0.35	-1	29*	0	-45	-15	-1	0
Cc1cc2c(NS(=O)(=O)c3ccc(F)cc3)cccc2nn1	-1.2	-6	116*	·	·	-6	-1	2
CCCCN(CCCC)CCCOC(=O)c1ccc(N)cc1	·	-2	2	0	-5	0	·	·
CC/C(O)=C1\C(=O)CCCC1=NCc1nc2ccccc2[nH]1	-0.5	-10	209*	1	-64	8	-3	0
CCNc1nc2nc3ccc(C)cn3c(=O)c2cc1C(=O)NCC1CCCO1 (stereo not given)	-0.35	-23	13*	0	·	-29	2	8
CCOC(=O)c1c(C)[nH]c(C2=NNC(=Nc3ccccc3)SC2)c1C	-0.59	-5	62*	0	·	4	-1	-4
Nc1nc(N2CCOCC2)nc2ccccc12	-0.85	0	22*	0	·	-32	-1	-7
C=CCn1c(SCc2csc(C)n2)nc2sc3c(c2c1=O)CCCCC3	-0.42	-7	-3	0	34	9	·	·
CC/C(O)=C1\C(=O)CCCC1=NCCc1nc2ccccc2[nH]1	0.04	8	-4	0	-31	-29	·	·
CCOC(=O)C1CCN(c2ncnc3c2oc2ccc(Cl)cc23)CC1	0.41	-1	187*	0	-13	-6	-2	-1
